The values that follow come from ChEMBL document CHEMBL1961873, “Compounds: GSK PKIS; Assays: Nanosyn kinase panel” (2012).

Molecules are shown by their SMILES.

Test [1] has as its target Sphingosine kinase 1 (Homo sapiens) (UniProt Q9NYA1). The settings on record: at 1 µM.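 Further: mean SPHK1 inhibition value reported from the GSK PKIS kinase panel screen.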
The target of test [2] is T1, Sphingosine kinase 2 (Homo sapiens) (UniProt Q9NRA0).
T1 sequence (whole entry): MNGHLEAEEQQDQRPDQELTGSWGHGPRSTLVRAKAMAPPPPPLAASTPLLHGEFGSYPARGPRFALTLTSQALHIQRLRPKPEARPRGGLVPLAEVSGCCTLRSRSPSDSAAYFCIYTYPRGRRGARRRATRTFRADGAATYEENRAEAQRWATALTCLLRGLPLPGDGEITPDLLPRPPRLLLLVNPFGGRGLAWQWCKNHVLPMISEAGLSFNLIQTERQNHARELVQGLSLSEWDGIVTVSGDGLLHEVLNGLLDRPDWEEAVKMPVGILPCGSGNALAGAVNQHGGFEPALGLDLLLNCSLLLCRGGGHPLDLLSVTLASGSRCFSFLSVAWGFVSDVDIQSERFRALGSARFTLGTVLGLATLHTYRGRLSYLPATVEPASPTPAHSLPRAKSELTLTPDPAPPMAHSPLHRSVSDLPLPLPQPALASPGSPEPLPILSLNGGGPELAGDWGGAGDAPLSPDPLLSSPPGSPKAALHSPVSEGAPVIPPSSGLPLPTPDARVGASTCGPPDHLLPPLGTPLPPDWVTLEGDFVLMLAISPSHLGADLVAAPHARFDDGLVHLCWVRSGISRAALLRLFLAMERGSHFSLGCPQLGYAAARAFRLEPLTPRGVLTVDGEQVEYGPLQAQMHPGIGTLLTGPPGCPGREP
As to conditions: at 0.1 µM.

Test [3] addresses T1, Sphingosine kinase 2 (Homo sapiens). The settings on record: at 1 µM.
The target of test [4] is Casein kinase II subunit alpha (Homo sapiens) (UniProt P68400). The settings on record: at 0.1 µM.
Sequence of Casein kinase II subunit alpha (Homo sapiens) (P68400 whole entry, looked up): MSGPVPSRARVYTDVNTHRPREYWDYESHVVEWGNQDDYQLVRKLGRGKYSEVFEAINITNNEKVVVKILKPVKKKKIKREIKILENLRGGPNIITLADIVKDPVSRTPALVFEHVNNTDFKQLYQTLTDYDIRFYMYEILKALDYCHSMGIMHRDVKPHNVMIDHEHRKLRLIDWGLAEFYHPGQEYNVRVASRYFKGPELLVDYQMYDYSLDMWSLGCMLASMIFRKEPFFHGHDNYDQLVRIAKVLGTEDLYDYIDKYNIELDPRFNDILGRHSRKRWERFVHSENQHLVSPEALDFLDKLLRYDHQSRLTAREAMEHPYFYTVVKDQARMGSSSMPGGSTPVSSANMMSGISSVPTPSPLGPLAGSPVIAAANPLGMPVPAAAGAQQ
Test [5] has the same target. The settings on record: at 1 µM.
Test [6] concerns the target T2, Inhibitor of nuclear factor kappa-B kinase subunit alpha (Homo sapiens) (UniProt O15111).
T2 sequence (whole entry): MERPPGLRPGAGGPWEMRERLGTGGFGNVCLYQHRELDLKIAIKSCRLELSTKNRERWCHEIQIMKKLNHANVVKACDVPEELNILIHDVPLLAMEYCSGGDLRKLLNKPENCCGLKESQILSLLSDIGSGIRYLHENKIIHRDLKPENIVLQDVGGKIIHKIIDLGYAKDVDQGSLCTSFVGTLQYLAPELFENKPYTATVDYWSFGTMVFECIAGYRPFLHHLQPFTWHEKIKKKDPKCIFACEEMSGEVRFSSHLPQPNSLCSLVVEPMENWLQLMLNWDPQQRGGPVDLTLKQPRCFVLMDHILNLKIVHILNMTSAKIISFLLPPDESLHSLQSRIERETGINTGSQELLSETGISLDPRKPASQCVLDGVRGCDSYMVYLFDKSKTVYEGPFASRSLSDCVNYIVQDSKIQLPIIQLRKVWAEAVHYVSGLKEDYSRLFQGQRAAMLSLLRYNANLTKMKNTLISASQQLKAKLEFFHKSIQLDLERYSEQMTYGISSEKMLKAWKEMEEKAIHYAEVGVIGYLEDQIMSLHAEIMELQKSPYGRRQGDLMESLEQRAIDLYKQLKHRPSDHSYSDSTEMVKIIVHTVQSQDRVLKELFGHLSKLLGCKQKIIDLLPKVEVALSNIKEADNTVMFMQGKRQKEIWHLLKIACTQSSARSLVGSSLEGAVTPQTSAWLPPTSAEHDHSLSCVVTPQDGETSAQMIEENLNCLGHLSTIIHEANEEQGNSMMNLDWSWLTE
The settings on record: at 0.1 µM.

Test [7] addresses T2, Inhibitor of nuclear factor kappa-B kinase subunit alpha (Homo sapiens). The settings on record: at 1 µM.
The target of test [8] is T3, Inhibitor of nuclear factor kappa-B kinase subunit beta (Homo sapiens) (UniProt O14920).
T3 sequence (whole entry): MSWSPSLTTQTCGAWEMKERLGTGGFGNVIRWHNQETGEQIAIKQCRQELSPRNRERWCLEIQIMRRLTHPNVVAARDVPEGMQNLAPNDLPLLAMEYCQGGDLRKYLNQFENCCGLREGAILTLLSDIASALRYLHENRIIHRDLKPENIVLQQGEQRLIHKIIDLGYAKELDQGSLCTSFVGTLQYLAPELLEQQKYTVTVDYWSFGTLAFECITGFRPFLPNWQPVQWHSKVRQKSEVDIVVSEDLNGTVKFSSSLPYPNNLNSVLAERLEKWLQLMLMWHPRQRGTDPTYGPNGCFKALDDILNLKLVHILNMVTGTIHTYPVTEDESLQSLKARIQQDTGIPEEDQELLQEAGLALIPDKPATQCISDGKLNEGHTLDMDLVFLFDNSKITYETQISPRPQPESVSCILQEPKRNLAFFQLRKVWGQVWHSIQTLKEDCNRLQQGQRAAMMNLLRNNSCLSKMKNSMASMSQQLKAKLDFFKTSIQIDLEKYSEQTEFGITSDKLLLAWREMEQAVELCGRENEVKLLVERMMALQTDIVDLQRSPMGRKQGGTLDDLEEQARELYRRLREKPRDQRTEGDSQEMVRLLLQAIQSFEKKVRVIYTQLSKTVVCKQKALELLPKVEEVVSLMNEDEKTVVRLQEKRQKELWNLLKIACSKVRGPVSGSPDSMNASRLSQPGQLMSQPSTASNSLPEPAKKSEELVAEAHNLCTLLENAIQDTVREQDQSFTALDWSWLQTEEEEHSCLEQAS
The settings on record: at 0.1 µM.

Test [9] deals with T3, Inhibitor of nuclear factor kappa-B kinase subunit beta (Homo sapiens). The settings on record: at 1 µM.
Test [10] has as its target T4, Inhibitor of nuclear factor kappa-B kinase subunit epsilon (Homo sapiens) (UniProt Q14164).
T4 sequence (whole entry): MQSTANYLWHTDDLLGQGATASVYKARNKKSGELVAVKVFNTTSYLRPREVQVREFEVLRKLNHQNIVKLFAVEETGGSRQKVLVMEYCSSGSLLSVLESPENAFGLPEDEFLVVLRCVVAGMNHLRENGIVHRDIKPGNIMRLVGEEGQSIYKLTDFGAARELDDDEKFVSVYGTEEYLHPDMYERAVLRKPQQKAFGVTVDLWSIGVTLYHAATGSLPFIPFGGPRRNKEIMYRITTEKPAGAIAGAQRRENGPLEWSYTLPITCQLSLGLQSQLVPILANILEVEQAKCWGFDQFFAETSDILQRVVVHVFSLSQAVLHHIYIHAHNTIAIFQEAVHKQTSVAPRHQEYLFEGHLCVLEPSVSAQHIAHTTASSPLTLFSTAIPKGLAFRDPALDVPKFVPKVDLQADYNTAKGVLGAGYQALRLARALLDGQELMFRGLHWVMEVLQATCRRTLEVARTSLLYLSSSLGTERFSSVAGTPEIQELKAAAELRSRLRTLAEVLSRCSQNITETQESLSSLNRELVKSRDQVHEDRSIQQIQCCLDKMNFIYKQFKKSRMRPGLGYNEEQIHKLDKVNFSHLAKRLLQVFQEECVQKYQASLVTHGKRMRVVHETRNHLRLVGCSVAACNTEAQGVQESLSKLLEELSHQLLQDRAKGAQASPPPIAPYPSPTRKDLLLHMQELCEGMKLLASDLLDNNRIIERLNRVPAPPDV
As to conditions: at 0.1 µM.

Test [11] addresses T4, Inhibitor of nuclear factor kappa-B kinase subunit epsilon (Homo sapiens). As to conditions: at 1 µM.
Test [12] has as its target T5, Serine/threonine-protein kinase Nek1 (Homo sapiens) (UniProt Q96PY6).
T5 sequence (whole entry): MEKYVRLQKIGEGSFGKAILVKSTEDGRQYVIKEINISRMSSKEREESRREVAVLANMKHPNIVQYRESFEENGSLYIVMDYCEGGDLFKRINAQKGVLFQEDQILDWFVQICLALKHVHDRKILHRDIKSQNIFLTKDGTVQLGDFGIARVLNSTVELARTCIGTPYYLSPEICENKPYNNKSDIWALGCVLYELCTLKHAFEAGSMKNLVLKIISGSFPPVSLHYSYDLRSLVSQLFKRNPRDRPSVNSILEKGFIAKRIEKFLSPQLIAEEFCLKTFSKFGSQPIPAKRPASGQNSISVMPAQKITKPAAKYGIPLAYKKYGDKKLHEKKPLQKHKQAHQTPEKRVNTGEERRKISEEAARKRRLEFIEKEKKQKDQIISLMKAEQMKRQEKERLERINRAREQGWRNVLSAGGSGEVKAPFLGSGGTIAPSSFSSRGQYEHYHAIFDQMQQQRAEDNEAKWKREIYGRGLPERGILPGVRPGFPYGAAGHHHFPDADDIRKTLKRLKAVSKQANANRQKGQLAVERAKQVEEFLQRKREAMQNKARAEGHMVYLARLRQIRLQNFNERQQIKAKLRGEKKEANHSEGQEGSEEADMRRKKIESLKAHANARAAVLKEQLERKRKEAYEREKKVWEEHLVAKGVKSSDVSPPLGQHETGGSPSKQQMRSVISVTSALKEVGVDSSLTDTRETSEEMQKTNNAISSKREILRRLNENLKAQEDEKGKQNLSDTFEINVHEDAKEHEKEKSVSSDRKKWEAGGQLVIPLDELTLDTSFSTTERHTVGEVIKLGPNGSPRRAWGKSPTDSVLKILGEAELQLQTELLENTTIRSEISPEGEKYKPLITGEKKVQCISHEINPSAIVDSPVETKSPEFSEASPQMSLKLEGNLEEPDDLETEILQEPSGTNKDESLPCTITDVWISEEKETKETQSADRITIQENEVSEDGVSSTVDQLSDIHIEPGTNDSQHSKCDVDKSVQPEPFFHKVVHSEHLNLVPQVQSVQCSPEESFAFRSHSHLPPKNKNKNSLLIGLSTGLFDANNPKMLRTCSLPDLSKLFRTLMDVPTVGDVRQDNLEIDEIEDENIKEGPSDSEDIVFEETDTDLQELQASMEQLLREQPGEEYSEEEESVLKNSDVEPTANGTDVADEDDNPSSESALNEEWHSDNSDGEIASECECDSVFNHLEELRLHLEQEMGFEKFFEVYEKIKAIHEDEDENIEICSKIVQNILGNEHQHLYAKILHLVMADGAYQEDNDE
As to conditions: at 0.1 µM.

The target of test [13] is T5, Serine/threonine-protein kinase Nek1 (Homo sapiens). The settings on record: at 1 µM.
Test [14] concerns the target T6, Serine/threonine-protein kinase Nek2 (Homo sapiens) (UniProt P51955).
T6 sequence (whole entry): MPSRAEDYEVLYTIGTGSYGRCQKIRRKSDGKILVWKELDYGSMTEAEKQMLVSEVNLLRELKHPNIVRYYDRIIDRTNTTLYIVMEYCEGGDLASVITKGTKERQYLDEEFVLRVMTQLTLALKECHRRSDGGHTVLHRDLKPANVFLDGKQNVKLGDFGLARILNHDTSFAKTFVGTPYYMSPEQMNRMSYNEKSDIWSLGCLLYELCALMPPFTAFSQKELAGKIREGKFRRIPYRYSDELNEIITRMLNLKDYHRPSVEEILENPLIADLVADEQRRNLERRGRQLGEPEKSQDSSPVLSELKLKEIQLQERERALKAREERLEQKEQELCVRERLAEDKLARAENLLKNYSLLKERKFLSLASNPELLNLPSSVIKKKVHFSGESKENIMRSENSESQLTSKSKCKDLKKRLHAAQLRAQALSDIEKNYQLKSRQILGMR
The settings on record: at 0.1 µM.

The target of test [15] is T6, Serine/threonine-protein kinase Nek2 (Homo sapiens). As to conditions: at 1 µM.
The target of test [16] is Serine/threonine-protein kinase Nek6 (Homo sapiens) (UniProt Q9HC98). The settings on record: at 0.1 µM.
Sequence of Serine/threonine-protein kinase Nek6 (Homo sapiens) (Q9HC98 whole entry): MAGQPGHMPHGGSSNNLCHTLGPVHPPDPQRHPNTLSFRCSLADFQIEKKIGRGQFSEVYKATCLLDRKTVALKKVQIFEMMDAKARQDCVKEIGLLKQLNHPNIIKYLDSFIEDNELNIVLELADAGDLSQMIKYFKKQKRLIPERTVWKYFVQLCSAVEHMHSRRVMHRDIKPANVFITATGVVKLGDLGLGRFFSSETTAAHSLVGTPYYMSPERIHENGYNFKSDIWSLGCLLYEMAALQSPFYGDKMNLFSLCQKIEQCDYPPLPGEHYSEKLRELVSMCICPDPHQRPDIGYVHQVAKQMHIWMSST
Test [17] shares this target. As to conditions: at 1 µM.
Test [18] has as its target Serine/threonine-protein kinase Nek7 (Homo sapiens) (UniProt Q8TDX7). The settings on record: at 0.1 µM.
Test [19] has the same target. As to conditions: at 1 µM.
The target of test [20] is T7, Serine/threonine-protein kinase Nek9 (Homo sapiens) (UniProt Q8TD19).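 Further: reported value is the mean percent inhibition of NEK9.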
T7 sequence (whole entry): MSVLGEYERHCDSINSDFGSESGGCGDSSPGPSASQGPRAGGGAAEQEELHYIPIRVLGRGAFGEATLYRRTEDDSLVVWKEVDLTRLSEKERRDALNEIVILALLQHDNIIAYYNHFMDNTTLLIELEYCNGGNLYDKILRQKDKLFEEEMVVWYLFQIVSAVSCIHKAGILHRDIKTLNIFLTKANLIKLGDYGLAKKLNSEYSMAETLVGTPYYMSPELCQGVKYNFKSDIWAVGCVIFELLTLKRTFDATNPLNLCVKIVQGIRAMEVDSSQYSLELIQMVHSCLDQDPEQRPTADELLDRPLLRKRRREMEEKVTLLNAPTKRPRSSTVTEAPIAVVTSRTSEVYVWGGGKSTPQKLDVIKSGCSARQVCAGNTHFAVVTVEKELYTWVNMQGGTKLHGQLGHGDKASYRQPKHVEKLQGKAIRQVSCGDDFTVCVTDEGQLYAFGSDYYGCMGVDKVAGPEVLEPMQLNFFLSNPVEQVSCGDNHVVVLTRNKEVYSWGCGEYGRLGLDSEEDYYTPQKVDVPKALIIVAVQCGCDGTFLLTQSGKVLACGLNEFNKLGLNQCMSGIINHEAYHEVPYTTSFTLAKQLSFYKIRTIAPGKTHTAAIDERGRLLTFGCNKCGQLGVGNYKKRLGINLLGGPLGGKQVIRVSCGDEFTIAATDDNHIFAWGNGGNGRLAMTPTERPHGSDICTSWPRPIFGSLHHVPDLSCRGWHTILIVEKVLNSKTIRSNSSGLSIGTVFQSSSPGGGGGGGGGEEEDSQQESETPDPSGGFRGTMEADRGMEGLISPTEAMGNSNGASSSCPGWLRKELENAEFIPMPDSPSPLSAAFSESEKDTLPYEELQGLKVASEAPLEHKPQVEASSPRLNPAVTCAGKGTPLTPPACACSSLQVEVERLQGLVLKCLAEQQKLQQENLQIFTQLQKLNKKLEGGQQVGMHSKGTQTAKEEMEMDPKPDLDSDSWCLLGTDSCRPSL
The settings on record: at 0.1 µM.

Sequence of Serine/threonine-protein kinase Nek7 (Homo sapiens) (Q8TDX7 whole entry, looked up): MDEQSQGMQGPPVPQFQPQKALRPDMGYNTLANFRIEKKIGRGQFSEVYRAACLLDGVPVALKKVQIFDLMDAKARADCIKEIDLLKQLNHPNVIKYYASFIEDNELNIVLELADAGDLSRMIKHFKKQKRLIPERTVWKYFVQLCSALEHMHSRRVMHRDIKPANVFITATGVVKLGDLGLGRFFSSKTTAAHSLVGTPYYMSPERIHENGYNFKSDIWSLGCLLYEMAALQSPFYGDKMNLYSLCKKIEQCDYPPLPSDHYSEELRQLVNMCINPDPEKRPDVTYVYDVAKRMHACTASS
Sequence of Sphingosine kinase 1 (Homo sapiens) (Q9NYA1 whole entry): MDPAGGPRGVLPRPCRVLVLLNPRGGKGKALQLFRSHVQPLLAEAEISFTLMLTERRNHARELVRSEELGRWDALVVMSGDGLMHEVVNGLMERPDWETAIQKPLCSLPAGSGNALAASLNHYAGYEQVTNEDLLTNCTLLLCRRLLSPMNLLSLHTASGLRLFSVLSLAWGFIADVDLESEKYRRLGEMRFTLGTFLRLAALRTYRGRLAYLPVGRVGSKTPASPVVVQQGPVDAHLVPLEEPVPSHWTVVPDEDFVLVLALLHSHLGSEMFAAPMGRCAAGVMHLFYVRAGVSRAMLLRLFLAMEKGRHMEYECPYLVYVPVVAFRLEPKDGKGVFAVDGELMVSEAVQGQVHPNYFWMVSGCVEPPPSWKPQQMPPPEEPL

As for `Nc1nc(-c2cccc(Cl)c2)c(-c2ccc3ncccc3n2)s1`, the inhibition in test [1] is -3.27%; in test [2] it was 0.78%; in [3], 0.1%; in [4], 4.99%; in test [5], 15.3%; in test [6] it was 10.6%. The inhibition in test [7] worked out at 13.9%; in test [8], 8.18%; in [9] it was 7.33%; in [10] it was 9.04%; in [11], 8.93%; in test [12] it was 2.49%. In addition, the inhibition in [13] was 6.68%; in test [14], 5.95%; in test [15], 4.63%; in [16], 3.94%; in test [17], 6.59%; in [18], 1.99%. Moreover, the inhibition in [19] turned out to be 4.09%; in [20] it was 6.55%.
